From PubChem BioAssay AID720513 (Broad Institute, 2013)
Among all 2,100 compounds or so, about 480 (23%) were called active. Roughly 5% stayed inconclusive and do not appear here.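 Rule for the calls: active = fitted curve reaches 40% activation at or below the top valid concentration, in every replicate test; inconclusive = replicate tests disagree on the call; inactive = the rest, including activity in the opposite direction.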 Not all results are given here. Results with a measured potency or affinity are listed apart.

Assay: PGC1a acetylation increase, cellular AlphaLISA – cell-based, cherry-picked samples, set 6, dose response (AID 720513);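 note: cells made to overexpress flag tagged PGC1a plus GCN5 acetyltransferase by viral infection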
Conditions: U2OS PGC1a acetylation AlphaLISA, overnight, 0 = neutral, -100 = inhibitor control; series mostly up to 19.5 µM; activation (acetylation increase): at the top concentration

Activation (acetylation increase), inactive:
C[C@@H]1CN([C@H](C)CO)C(=O)c2cc(-c3ccccc3)cnc2O[C@H]1CN(C)C(=O)Cc1ccccn1 -7.93%, CN(C)CCNC(=O)c1cccc2c(-c3ccc(F)c(F)c3)coc12 20.9%, O=C(CSc1nnc(-c2ccco2)n1-c1ccccc1)Nc1c(Cl)cc(Cl)cc1C(=O)O 9.43%, CCC(=O)Nc1ccnc(-c2cccnc2)n1 22.6%, Cc1ccc2oc(Nc3nc(C)c(C)c(C)n3)nc2c1 -3.44%, COC(=O)/C=C/c1cnc2ccccc2c1 -0.261%, O=C(/C=C/c1cccs1)c1ccc(NC(=O)c2cccc(Br)c2)cc1 -11.5%, CC(c1ccccc1)N1C(=O)NC(NC(=O)c2cccnc2)(C(F)(F)F)C1=O (stereo not given) 7.53%, CCC(=O)Nc1cccc(C(=O)/C=C/c2ccccc2)c1 -64.7%, O=C(CCS(=O)(=O)c1ccc(Cl)cc1)Nc1nccs1 12.8%, OC[C@H]1[C@H](c2ccc(C#CC3CCCC3)cc2)[C@@H]2CN(CCC(F)(F)F)CCCCN12 -58%, COc1ccc(CN(C)C[C@@H]2Oc3ccc(NS(=O)(=O)c4c(C)noc4C)cc3C(=O)N([C@@H](C)CO)C[C@@H]2C)cc1 38%, C[C@H]1CCCCO[C@H](CN(C)Cc2ccncc2)[C@@H](C)CN([C@@H](C)CO)C(=O)c2cc(NS(=O)(=O)c3ccccc3)ccc2O1 -16.6%, O=C1C=CCCN1C(=O)/C=C/c1cccc(C(F)(F)F)c1 -79.7%, COc1ccc(C#Cc2ccc([C@H]3[C@@H](CO)N4CCCCN(C(=O)Nc5ccc(F)cc5)C[C@H]34)cc2)cc1 -94.6%, C[C@@H]1CN([C@@H](C)CO)C(=O)Cc2cc(NC(=O)C3CCCCC3)ccc2O[C@@H]1CN(C)Cc1ccc(Cl)c(Cl)c1 31.6%, CC(C)CC#Cc1ccc([C@H]2[C@H](CO)N3C(=O)CN(C(=O)Nc4cc(F)ccc4F)C[C@@H]23)cc1 -34.3%, O=C(COC(=O)c1cc[n+]([O-])cc1)Nc1cccc(Cl)c1Cl 18.2%, Cc1c(Cl)cccc1Nc1ncccc1C(=O)O -8.63%, Cc1noc(C)c1NC(=O)N(C)C[C@H]1OCCCC[C@@H](C)Oc2ccc(NC(=O)Cc3ccccc3)cc2C(=O)N([C@@H](C)CO)C[C@@H]1C -3.05%, C[C@@H]1CN([C@H](C)CO)C(=O)c2cc(NS(=O)(=O)c3cccs3)ccc2O[C@@H]1CN(C)S(=O)(=O)c1ccc(F)cc1 2.7%, Cc1ccc(S(=O)(=O)N[C@@H]2CC[C@@H](CCNC(=O)c3ccccc3F)O[C@H]2CO)cc1 6.51%, O=C(CSc1nc2ccc(Cl)cc2[nH]1)c1ccc2c(c1)OCO2 6.16%, Cn1c(=O)c2cc(S(=O)(=O)NCCC(=O)NCc3ccccc3Cl)ccc2n(C)c1=O 4.26%, O=C(COc1ccc(Br)cc1)NCCNC(=O)c1cccnc1 71.5%, CCCNC(=O)c1ccc(COc2ccc(Cl)cc2)o1 0.816%, CCOc1ccc2nc(NCCCNC(=O)c3cc(OC)c(OC)c(OC)c3)c(C#N)cc2c1 -5.62%, Cc1cc(OCC(=O)NNC(=O)c2cnccn2)cc(C)c1Cl -4.82%, O=C(C[C@@H]1C[C@@H]2c3cc(NC(=O)Nc4ccccc4F)ccc3O[C@@H]2[C@H](CO)O1)NCc1ccc(Oc2ccccc2)cc1 9.89%, CCc1cc2c(N3CCN(c4nnc(CC)s4)CC3)ncnc2s1 -4.99%, COc1cccc(-c2ccc(C3[C@H]4CNC[C@@H]3N4Cc3ccc4c(c3)OCO4)cc2)c1 (stereo not given in full) -12.3%, COc1ccc(-c2ccc(C3[C@@H]4CN(Cc5cc(OC)cc(OC)c5)C[C@H]3N4)cc2)cc1 (stereo not given in full) -98.7%, O=C(Nc1ccccc1)C1=C(c2ccccc2)S(=O)(=O)CCS1(=O)=O -95.9%, Cn1nc(-c2ccccn2)nc2c(=O)n(C)c(=O)nc1-2 -108%, COc1cc(C(=O)N2CCN(S(=O)(=O)c3cccc(F)c3)CC2)ccc1OCC(=O)N1CCOCC1 15.1%, CN(C)c1ccc(C=C2SC(=S)NC2=O)cc1 -60.6%, CCOC(=O)/C(C#N)=C1/C(=O)N(Cc2ccccc2)c2ccccc21 36.9%, CC(=O)c1coc2c1cc(O)c1ccccc12 -14.2%, CCOCCn1c(N2CCN(c3ccccc3)CC2)nc2c1c(=O)n(C)c(=O)n2C 3.02%, CCOCCCNc1nc2c(c(=O)n(C)c(=O)n2C)n1CCCc1ccccc1 41%, C/C=C/Cn1c(SCc2ccc(Cl)cc2)nc2c1c(=O)[nH]c(=O)n2C -18.2%, CCn1c(Oc2ccccc2F)nc2c1c(=O)n(C)c(=O)n2C -23%, Cn1c(=O)c2c(ncn2CC(=O)O)n(C)c1=O -6.17%, CSc1nc2c(c(=O)[nH]c(=O)n2C)n1Cc1ccccc1 -24.9%, CC(C)CN1CCN(C(=O)COC(=O)c2ccc(S(C)(=O)=O)c([N+](=O)[O-])c2)CC1 -74.6%, CCC(=O)N[C@H]1CC[C@H](CC(=O)OC)O[C@H]1CO -20.6%, CCCc1ccc(C(O)c2ncc(-c3cccc(F)c3)[nH]2)cc1 (stereo not given) 9.11%, COc1ccc(S(=O)(=O)Nc2ccc3c(c2)C(=O)N([C@H](C)CO)C[C@@H](C)[C@H](CN(C)C(=O)Nc2ccc(C(F)(F)F)cc2)OCCCC[C@@H](C)O3)cc1 -7%, O=C(OCc1nnc(-c2ccccc2)o1)C1=COCCO1 5.96%, C=CCn1c(SCc2c(C)noc2C)nc2ccccc2c1=O -6.19%, C[C@@H]1CN([C@@H](C)CO)S(=O)(=O)c2ccc(-c3ccccc3)cc2O[C@@H]1CN(C)C(=O)c1ccccc1F -30%, CCn1c(C(C)NC(=O)c2ccccc2C)n[nH]c1=S (stereo not given) 26%, COc1ccc(C#Cc2ccc([C@H]3[C@@H](CO)N4CCCCN(C(=O)Nc5ccccc5)C[C@H]34)cc2)cc1 -91% [at 21 µM], O=C(Cn1ncc(Cl)c(Cl)c1=O)NC(=O)NC1CCCCC1 -38.6%, CO[C@@H]1CN(C)C(=O)c2cc(NC(C)=O)ccc2OC[C@H](C)N(Cc2cc(F)ccc2F)C[C@H]1C 9.55%, N#C/C(=C/c1ccc(OCc2ccc(C(=O)O)cc2)c(Br)c1)c1cccc(F)c1 24.4%, C[C@H]1CN([C@@H](C)CO)S(=O)(=O)c2ccc(Br)cc2O[C@@H]1CN(C)S(=O)(=O)c1ccccc1F 35.6%, CCN(C[C@@H]1N[C@@H](CO)[C@H]1c1ccc(-c2ccc(F)cc2)cc1)C(=O)CN(C)C -2.97% [at 21 µM], COc1ccccc1C#Cc1ccc([C@H]2[C@H](C#N)N(C(=O)C3CCCC3)[C@H]2CO)cc1 -92%, O=S(=O)(c1ccc(Cl)cc1)c1snnc1-c1ccccc1 -91.3%, Clc1ccc(-c2csc(N3CCSCC3)n2)cc1 28.4%, C[C@@H]1CN([C@@H](C)CO)C(=O)CCCn2cc(nn2)CO[C@H]1CN(C)S(=O)(=O)c1ccccc1 -19%, CCCn1c(-c2ccccc2)cc(SC)c(C#N)c1=O -11.4%, COc1c(O)cc(O)c2c(=O)cc(-c3ccccc3)oc12 -3.89%, C=CCn1c(C)nnc1SCC(=O)NC1CC1 -11.2%, CC(C)c1ccc(NC(=O)CCNS(=O)(=O)c2cccc3nonc23)cc1 25.9%, Cc1cc(C)nc(SCC(=O)OCN2C(=O)c3ccccc3C2=O)n1 -12.4%, CCN(c1ccccc1)S(=O)(=O)c1ccc(OC)c(NC(=O)Cc2ccc(F)cc2)c1 23.9%, COc1ccccc1NS(=O)(=O)c1cccc(NC(=O)C2CC(=O)N(Cc3ccccc3)C2)c1 (stereo not given) -13.3%, CCc1ccc(Nc2nnc(SCC(=O)Nc3ccc(C(=O)O)cc3)s2)cc1 7.61%, CCOc1ccccc1C(=O)NCCCCCC(=O)O -10.7%, COCCNC(=O)CN1CCC(NC(=O)C(C)(C)C)CC1 -10.4%, O=C(c1cc2ccccc2o1)N1CC=C(c2ccccc2)CC1 11.8%, CC1=Nc2ccccc2N=C(NC(=O)CN2CCN(c3ccccc3)CC2)C1c1ccccc1 (stereo not given) 15.8%, COc1cc(C2C(C#N)=C(N)Oc3c2oc(CO)cc3=O)cc(OC)c1OC (stereo not given) 14.7%, CC(C)N1CCc2c(sc(NC(=O)C3CCCCC3)c2C(N)=O)C1 -11.6%, COC(=O)[C@@]1(Cc2ccccc2CN=[N+]=[N-])N=C(c2ccc(OCCCO)cc2)O[C@H]1c1ccccc1 -52.1%, Cc1ccccc1-n1nnnc1Sc1nnnn1-c1ccccc1 -122%, Cc1ccccc1Cn1nc(C)c(NC(=O)c2cc(-c3cccs3)on2)c1C -5.04%, NC(=O)COC(=O)/C=C/c1ccc2ccccc2n1 21.1%, COc1ccc(S(=O)(=O)N2c3ccc(F)cc3CCC2C)cc1 (stereo not given) 32.1%, CCOc1ccc(N2C(=O)Cc3ccccc3C2=O)cc1 -25.8%, CCc1ccc(N2CC(O)=C(c3nc4ccccc4c(=O)[nH]3)C2=N)cc1 24.7%, O=C(CCc1nc2ccccc2c(=O)[nH]1)OCC(=O)N1CCc2ccccc21 1.36%, CO[C@H]1CN(C)C(=O)c2ccc(NC(=O)c3ccno3)cc2OC[C@H](C)NC[C@H]1C 26.5%, Cc1cccc(C)c1NC(=O)CN(C)C(=O)c1cc(S(=O)(=O)N(C)C)ccc1N1CCCC1 8.66%, COc1ccccc1C(=O)Nc1ccc2c(c1)nc(CCNC(=O)c1ccco1)n2C 20.5%, CN(Cc1ccccc1)S(=O)(=O)c1ccc(S(=O)(=O)N(Cc2ccc(F)cc2)C2CCCC2)cc1 4.54%, Cc1ccc2nsnc2c1S(=O)(=O)N(Cc1ccco1)Cc1cc2cccc(C)c2[nH]c1=O 0.899%, COc1ccc(-c2csc(N(CCCN(C)C)C(=O)c3ccc(Br)cc3)n2)cc1 34.3%, COc1ccc(-c2csc(N(CCCN(C)C)C(=O)c3cccs3)n2)cc1 15.2%, CO[C@H]1CN(C)C(=O)c2cc(NC(C)=O)ccc2OC[C@@H](C)N(CC2CCCCC2)C[C@@H]1C 20.4%, CC(c1n[nH]c(=S)n1Cc1ccccc1)N(C)C (stereo not given) 7.93%, CCCCSCCCNC(=O)c1cn(C)c2ccc(S(=O)(=O)N3CCCC3)cc2c1=O 34% [at 10 µM], O=S(=O)(c1ccc2[nH]ccc2c1)N1CCCCCC1 -0.576% [at 5 µM]
